HCMV inh: inhibitors of human cytomegalovirus; HFF cells, HCMV-luciferase reporter, 72 h; hits give low values; activity change, negative = inhibition, % at 57.5 µM; 410,000 compounds, 4.5% hits; AID 1259415; in the data active means activity change below about -60%; inconclusive means no clear call, values can overlap the other calls; inactive means above about -39%
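Two compound doses tested in HFFs infected with HCMV-luciferase, MOI 1 PFU/cell, 72 h at 37C. Lysate luminescence read with OneGlo; data normalized against buffer-only and 10uM Salinomycin inhibitor controls.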
MARV entry inh: blocks Marburg virus binding to or entry into cells; Marburg virus pseudotyped entry inhibition, cell reporter; Potency, µM (doses to about 37.8 µM), inactives show top-dose activity change, negative = inhibition, actives largely listed as inhibitors; 300,000 compounds, 1.8% hits; calls by dose curve; tested in HEK293 cells; further: potency means the concentration at half of the fitted maximal effect
LASV entry inh: blocks Lassa virus binding to or entry into cells. Potency, µM (titrated, usually from 37.9 µM), without a hit: top-dose activity change, negative = inhibition, most hits filed as inhibitors. 300,000 compounds, 1.2% hits. Lassa virus pseudotype entry inhibition, cell reporter; calls by dose curve; tested in HEK293 cells; further: potency means the concentration at half of the fitted maximal effect; nearly all actives have a fitted effect of over 50% in size
VACV Venus inh: inhibitors of vaccinia virus (Venus reporter); Vaccinia virus Venus reporter expression, fluorescence; 330,000 compounds, 0.46% hits; Potency, µM (highest dose often 36.5 µM), for the others: at the top dose activity change, negative = inhibition, most hits filed as inhibitors; calls by dose curve; tested in A549 cells; further: potency means the concentration at half of the fitted maximal effect; nearly all actives have a fitted effect of over 30% in size
VACV mCherry inh: vaccinia inhibition (mCherry reporter); Vaccinia virus mCherry reporter infection, fluorescence; Potency, µM (top dose mostly 36.5 µM), for inactives: at the top dose activity change, negative = inhibition, most hits filed as inhibitors; 310,000 compounds, 0.63% hits; AID 720579; calls by dose curve; tested in A549 cells; further: potency means the concentration at half of the fitted maximal effect; nearly all actives have a fitted effect of over 35% in size
FMDV inh: antivirals against foot and mouth disease virus; 410,000 compounds, 1.2% hits; AID 1159524; FMDV antiviral cell-based qHTS; Potency, µM (series often up to 57.9 µM), for inactives: at the top dose activity change, negative = inhibition, usual class: inhibitors; calls by dose curve; tested in HEK293T cells; further: read-out not given here; potency means the concentration at half of the fitted maximal effect; nearly all actives have a fitted effect of over 45% in size
* marks the source's active call; other numbers are inactive results; i = inactive; ? = inconclusive; nt = no result shown; [ ] = another dose, or the depositor's remark. Only some compounds are listed: those with a hit (about 6.5% of all), similar ones and a draw of the others. On the % scale 0 is the no-effect control and ±100 the full control effect.

SMILES	HCMV inh	MARV entry inh	LASV entry inh	VACV Venus inh	VACV mCherry inh	FMDV inh
COc1ccc2cc(CCNS(=O)(=O)c3ccc(C)cc3)c(=O)[nH]c2c1	1	-2%[46.1 µM]	-8%[46.1 µM]	-7%	-3%	-18%
CCOC(=O)c1ccc(N=C2SC(C(=O)Nc3ccc(C(=O)O)cc3)CC(=O)N2Cc2cccs2)cc1 (stereo not drawn)	-71*	?	-23%[46.1 µM]	-11%	i	-21%
CCn1cc(C(=O)NCCCN2CCCC(C)C2)c(=O)c2cc(S(=O)(=O)N3CCc4ccccc4C3)ccc21 (stereo not drawn)	-74*	?	?	?	-19%	-16%
Cc1ccc(-c2c(C)n3c4c(=O)n(C)c(=O)n(C)c4nc3n2CCCO)cc1	-73*	?	8.9µM*	-26%	-25%	11µM*
Cc1occc1C(=O)Nc1cccc(-c2nc(CNC(=O)c3ccc4ccccc4n3)c(C)o2)c1	nt	nt	nt	-21%	-3%	-8%
COc1ccc(CCNC(=O)CSC(=O)c2ccccc2)cc1OC	-60*	nt	nt	nt	nt	-14%
O=C(NCc1ccco1)c1ccc(C(=O)NCc2ccco2)cc1	-69*	-8%	1%	-5%	i	0%
O=C1N(Cc2cccnc2)C[C@@H]2C[C@@H](c3cccc(Oc4ccccc4)c3)N3CCC[C@@]123	-67*	nt	nt	nt	nt	?
CC(=O)c1cc(-c2ccc(F)cc2)n(CC(=O)NCc2ccc(C)cc2)c1C	?	nt	16%[46.1 µM]	-6%	-6%	-5%
CN1OC(C)(CC(=O)N2CCc3ccccc3C2)N=C1c1ccco1 (stereo not drawn)	-11	nt	nt	nt	nt	nt
COc1cc2[nH]c(=O)n(CCCC(=O)NCCc3ccccc3)c(=O)c2cc1OC	8	?	1.4µM*	-21%	-26%	-7%
Cc1cccc(NC(=O)c2ccc3oc(=O)c(S(=O)(=O)c4ccc(F)cc4)cc3c2)c1C	46	14%[46.1 µM]	7%[46.1 µM]	-3%	-13%	32µM*
Oc1c(Br)cc(Br)cc1/C=N/Nc1ccc(Cl)nn1	-97*	-1%[46.1 µM]	?	-7%	-13%	1%
CCOC(=O)N1CCc2c(sc3c2C(=O)NC(c2ccccc2)N3)C1 (stereo not drawn)	nt	3.2µM*	?	-27%	nt	?
COc1ccccc1-c1ccnc(-n2ncc(C(=O)NCc3cccc(C)n3)c2C)n1	nt	nt	nt	6%	-12%	-8%
COc1ccc(OC)c(NC(=O)CSc2ccnc(=O)[nH]2)c1	2	nt	18%[46.1 µM]	2%	2%	3%
O=C(c1ccc(S(=O)(=O)c2cccc(Cl)c2)c([N+](=O)[O-])c1)N1CCN(Cc2ccccc2)CC1	-36	?	?	-16%	-3%	11µM*
S=c1[nH]nc(-c2ccccc2)n1/N=C/c1ccc(-c2ccccc2Cl)o1	?	0.71µM*	0.82µM*	12%	?	0%
CCOC(=O)c1ccc(NC(=O)Cn2nc(C)c3ccccc3c2=O)cc1	21	nt	nt	nt	nt	-6%
COc1cccc(CNCCc2c[nH]c3ccccc23)c1OCc1ccc(F)cc1	-14	?	?	?	?	?
COc1ccc(N(CC(=O)N/N=C/c2ccc(F)cc2)S(=O)(=O)c2ccccc2)cc1	-69*	?	?	-23%	-31%	-2%
CN(C)c1ccc(/C=C/C(=O)c2ccccc2O)cc1	19	?	22%	nt	nt	-24%
O=C(Nc1ccc(Oc2ccccc2)cc1)c1csc([C@@H]2O[C@H](CO)[C@@H](O)[C@H]2O)n1	-93*	nt	nt	-18%	i	16µM*
O=[N+]([O-])c1ccc(/C=N/NS(=O)(=O)c2ccc(Cl)cc2)o1	-10	1%	-7%	-10%	-14%	0%
Cc1ccc(Nc2nc(C)nc(N)c2S(=O)(=O)c2ccccc2)cc1	-2	15%[46.1 µM]	1%[46.1 µM]	5%	4%	1%
SMILES	HCMV inh	MARV entry inh	LASV entry inh	VACV Venus inh	VACV mCherry inh	FMDV inh
O=C(c1ccc(F)c(F)c1)N1CCOc2ccc(CN3CCN(CCO)CC3)cc2C1	nt	nt	nt	0%	i	-2%
COc1ccc(C2=NS(=O)(=O)N(C)C(C(=O)Nc3ccc(OC)c(OC)c3)=C2)cc1	?	nt	nt	-9%	i	?
Clc1ccc(CSC(Cn2ccnc2)c2ccc(Cl)cc2Cl)cc1 (stereo not drawn)	?	?	?	?	-2%	?
Cc1nn(-c2ccccc2)c(C)c1-c1cc(C(=O)N/N=C/c2cccnc2)[nH]n1	-1	nt	nt	nt	nt	nt
CCCCn1c(N)c(N(CCOC)C(=O)CSc2n[nH]c(-c3ccc(OC)cc3)n2)c(=O)[nH]c1=O	-76*	?	-9%	-5%	i	10%
S=C(NN=Cc1ccccn1)N(Cc1ccccn1)Cc1ccccn1	-77*	1.3µM*	?	?	5.6µM*	-15%
